Molecules are shown by their SMILES. Results filed as inconclusive are left out. Active and inactive are the calls of the source. Unless noted, calls follow the shape of the full dose curve.

Experiment [1] deals with Luciferin 4-monooxygenase (Photinus pyralis) (UniProt P08659). Description: Biochemical firefly luciferase enzyme assay for NPC (AID 624030; active = well fitted curve in the direction sought with a large enough effect; an effect the other way counts as inactive or inconclusive;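 also: purified P. pyralis luciferase at 10 nM with luciferin and ATP substrate; series mostly up to about 59 µM; 0% = DMSO and -100% = full luciferase inhibition by PTC124 control; nearly all actives have a fitted effect of over 70% in size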). The method in brief: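 Direct inhibition of firefly luciferase enzyme (10 nM final, 50 mM Tris Acetate) assessed by luminescence within 5 minutes. Percent activity scaled between DMSO and PTC124 positive control, with concentration-effect curves classified by fit quality and response.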
Luciferin 4-monooxygenase (Photinus pyralis), sequence (P08659 whole entry, looked up): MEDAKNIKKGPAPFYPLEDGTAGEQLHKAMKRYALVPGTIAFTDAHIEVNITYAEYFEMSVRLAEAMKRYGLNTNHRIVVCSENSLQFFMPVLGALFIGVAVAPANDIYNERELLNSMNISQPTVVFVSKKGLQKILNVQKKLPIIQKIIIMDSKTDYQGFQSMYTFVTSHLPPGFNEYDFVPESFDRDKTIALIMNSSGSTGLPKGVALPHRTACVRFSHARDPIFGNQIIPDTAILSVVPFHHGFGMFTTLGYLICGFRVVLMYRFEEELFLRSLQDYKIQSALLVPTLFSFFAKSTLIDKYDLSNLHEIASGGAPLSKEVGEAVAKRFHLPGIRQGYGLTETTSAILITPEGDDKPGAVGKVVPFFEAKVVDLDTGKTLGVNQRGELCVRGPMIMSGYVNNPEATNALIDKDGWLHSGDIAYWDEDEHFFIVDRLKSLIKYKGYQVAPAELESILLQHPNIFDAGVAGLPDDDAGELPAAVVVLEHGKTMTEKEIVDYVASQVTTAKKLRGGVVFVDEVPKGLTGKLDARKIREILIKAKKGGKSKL

Experiment [2] in a line: S16 Schwann cell viability assay (CellTiter-Glo assay) (AID 624031; active = well fitted curve in the direction sought with a large enough effect; an effect the other way counts as inactive or inconclusive;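 also: native untransfected S16 rat Schwann cells; cellular ATP luminescence as a viability measure; series mostly up to about 58 µM; plate controls were DMSO-treated cells for no effect and cell-free wells for full effect; nearly all actives have a fitted effect of over 70% in size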). The method in brief: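 Cells were seeded at 500-750 per well in phenol red-free DMEM with 10% FBS and left overnight. Compounds or DMSO were pinned in, incubation ran 24 h at 37 °C/5% CO2, then CellTiter-Glo reagent was added and luminescence measured.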
A short description of experiment [3]: S16 Schwann cell PMP22 intronic element firefly luciferase assay (AID 624032; active = well fitted curve in the direction sought with a large enough effect; an effect the other way counts as inactive or inconclusive;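 also: series mostly up to about 58 µM; plate controls were DMSO for no effect and PTC124 positive control mean for full effect; nearly all actives have a fitted effect of over 30% in size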). The method in brief: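 Luciferase reporter of PMP22 intronic-element expression in stably transfected S16 rat Schwann cells, read by ONE-Glo luminescence after 24 h compound exposure at 37 C. Activity scaled between DMSO (0%) and positive-control PTC124; concentration-effect curves quality-classified.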

Experiment [4] can be described thus: S16 Schwann cell PMP22 intronic element beta-lactamase assay (AID 624044).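 Also: 0% = DMSO and -100% = potassium clavulanate positive control; nearly all actives have a fitted effect of over 15% in size.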 The method in brief: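 Beta-lactamase reporter under a PMP22 intronic regulatory element in stable S16 rat Schwann cells; 24 h compound exposure. 460 nm blue signal normalized between DMSO (0%) and potassium clavulanate, with 535 nm FRET tracking viability; curves classed by r2 and response.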

Experiment [5] has as its target Vitamin D3 receptor (Homo sapiens) (UniProt P11473). Description: qHTS assay for small molecule agonists of vitamin D receptor signaling (AID 588543).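 Also: 0% = DMSO basal and 100% = reference agonist control.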 The gist of the method: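 qHTS in agonist mode: compound titrations stimulate a VDR-driven β-lactamase reporter in HEK293T cells over 16 h at 37 °C. Response normalized to 50 nM 1α,25-dihydroxyvitamin D3 = 100%, DMSO = 0%; Hill fitting gives EC50 and maximal response.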

A short description of experiment [6]: qHTS assay for small molecule agonists of retinoid X receptor alpha signaling (AID 588544).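 As to activation: 0% = DMSO basal wells and 100% = reference agonist.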 Particulars: HEK293T RXRa-UAS-bla, beta-lactamase reporter, 18 h; 530 nm emission.
Experiment [7] addresses Retinoic acid receptor RXR-alpha (Homo sapiens) (UniProt P19793). The experiment is described as above.
For experiment [8], the target named is Thyroid hormone receptor beta (Homo sapiens) (UniProt P10828). Description: qHTS assay for small molecule agonists of thyroid hormone receptor beta signaling (AID 588545).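 Also: 0% = DMSO only and 100% = 10 nM T3.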 The method in brief:
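Efficacy and EC50 values derive from Hill fits of qHTS titration data, normalized to 10 nM T3 and DMSO-only wells. HEK 293 reporter cells were stimulated for 18 hrs at 37 C, with beta-lactamase activity measured by CCF4 fluorescence.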

Experiment [9] can be described thus: qHTS assay for small molecule antagonists of retinoid X receptor alpha signaling (AID 588546; active = well fitted inhibition curve with a large enough effect in the signal ratio, with a control signal flat, not every such curve was filed as active; the % refers to the signal ratio;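 also: cells stimulated with 9-cis-retinoic acid as agonist; % is scaled to controls: 0 for no effect and ±100 for the full control effect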). The settings on record: HEK293T RXRa-UAS-bla, beta-lactamase ratio, antagonist mode; measured here: W530 green channel, cytotoxicity proxy. The gist of the method:
(§1)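 Beta-lactamase reporter inhibition, read as CCF4 fluorescence ratio (ex 405, em 460/530 nm) after 2 h at RT. HEK293T UAS-bla cells, 2500/well, were stimulated with 9-cis-RA at 500 or 100 nM final alongside test compound for 18 h at 37 C.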

For experiment [10], the target named is Retinoic acid receptor RXR-alpha (Homo sapiens) (UniProt P19793). Described as above. The settings on record: HEK293T RXRa-UAS-bla, beta-lactamase ratio, antagonist mode. The method in brief:
as §1

For experiment [11], the target named is Thyroid hormone receptor beta (Homo sapiens) (UniProt P10828). Put plainly: qHTS assay for small molecule antagonists of thyroid hormone receptor beta signaling (AID 588547; active = well fitted inhibition curve with a large enough effect in the signal ratio, with a control signal flat, not every such curve was filed as active; the % refers to the signal ratio;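 also: cells stimulated with 0.4 nM T3 agonist during compound exposure; series mostly up to about 77 µM; % is scaled to controls: 0 for no effect and ±100 for the full control effect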). Particulars: TR-UAS-bla HEK293, beta-lactamase ratio, antagonist mode, 18 h. The gist of the method: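 Inhibition of T3-driven (0.4nM final) beta-lactamase reporter activity was measured over 0.59 nM to 92 uM compound after 18 h at 37 C. The cells were GripTite HEK293 TR-UAS-bla in charcoal/dextran-stripped serum, with CCF4 ratio read-out and IC50 from Hill fits.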
Thyroid hormone receptor beta (Homo sapiens), sequence (P10828 whole entry, looked up): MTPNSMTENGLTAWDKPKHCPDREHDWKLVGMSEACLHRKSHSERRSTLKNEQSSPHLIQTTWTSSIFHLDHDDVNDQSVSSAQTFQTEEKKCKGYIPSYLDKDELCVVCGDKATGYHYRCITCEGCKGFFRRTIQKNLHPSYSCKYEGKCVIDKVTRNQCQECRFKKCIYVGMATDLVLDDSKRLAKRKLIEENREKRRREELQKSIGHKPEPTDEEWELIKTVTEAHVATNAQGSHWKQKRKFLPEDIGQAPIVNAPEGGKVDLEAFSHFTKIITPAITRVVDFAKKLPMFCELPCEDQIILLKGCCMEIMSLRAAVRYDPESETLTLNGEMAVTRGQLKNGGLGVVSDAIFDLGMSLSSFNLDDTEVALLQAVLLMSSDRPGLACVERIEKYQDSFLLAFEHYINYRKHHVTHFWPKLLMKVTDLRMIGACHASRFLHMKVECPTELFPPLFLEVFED

Experiment [12] addresses Voltage-gated inwardly rectifying potassium channel KCNH2 (Homo sapiens) (UniProt Q12809). Put plainly: qHTS Assay for Small Molecule Inhibitors of the Human hERG Channel Activity (AID 588834; active = well fitted curve in the direction sought with a large enough effect; an effect the other way counts as inactive or inconclusive;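 also: U2OS cells transduced with hERG by BacMam; top concentration of the series differs between compounds; % is scaled to controls: 0 for no effect and ±100 for the full control effect; lower thallium flux fluorescence means stronger hERG block; nearly all actives have a fitted effect of over 50% in size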). The gist of the method: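 Cells were infected with hERG-BacMam virus for 4 hrs at room temperature, grown overnight, then seeded at 2000/well. After dye loading and roughly 10 min compound treatment, thallium influx was triggered and fluorescence recorded.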

Experiment [13] is described as follows: qHTS assay for small molecule agonists of the antioxidant response element (ARE) signaling pathway (AID 651741; active = well fitted activation curve with a large enough effect in the signal ratio; the % refers to the signal ratio; also: % of control where 0% means no effect). The gist of the method: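 Beta-lactamase reporter under ARE control in HepG2 cells, 2,000 per well, was induced by 16 h compound treatment at 37 C. Read-out was fluorescence from LiveBLAzer B/G FRET substrate after 2 h at room temperature.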
A short description of experiment [14]: qHTS assay for small molecule activators of the p53 signaling pathway (AID 651743; active = well fitted activation curve with a large enough effect in the signal ratio, not every such curve was filed as active; the % refers to the signal ratio; also: series mostly up to about 92 µM; % of control where 0% means no effect). The settings on record: HCT-116 p53RE-bla, beta-lactamase FRET ratio, 16 h; stronger effect = higher value. The gist of the method:
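After 16 hours compound treatment at 37 C, HCT-116 cells stably expressing p53RE-driven beta-lactamase were loaded with LiveBLAzer B/G FRET substrate for 2 hours at room temperature. Fluorescence intensity served as the p53 activation read-out.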

A short description of experiment [15]: qHTS assay for small molecule activators of the nuclear factor-kappa B (NF-kB) signaling pathway (AID 651749; active = well fitted activation curve with a large enough effect in the signal ratio; the % refers to the signal ratio; also: series mostly up to about 77 µM; % of control where 0% means no effect). The settings on record: NF-kB-bla ME-180 cells, beta-lactamase FRET ratio, 16 h; stronger effect = higher value. The gist of the method:
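Activation measured after 16 hr compound treatment at 37C, 5% CO2, of 2,000 ME-180 cells/well stably expressing an NF-kB response element–driven beta-lactamase reporter, via FRET-disruption fluorescence.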

Experiment [16] in a line: qHTS assay for small molecule disruptors of the mitochondrial membrane potential - 1 hr assay (AID 651754). Also: % is scaled to controls: 0 for no effect and ±100 for the full control effect; nearly all actives have a fitted effect of over 35% in size. The gist of the method: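 Loss of mitochondrial potential shifts the cationic dye from red mitochondrial aggregates to green cytoplasmic monomers. Cells (HepG2) are treated with compound for 1 hr before a 30 min dye incubation at 37C.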
The nature of experiment [17]: qHTS assay for small molecule disruptors of the mitochondrial membrane potential - 5 hr assay (AID 651755). Also: % is scaled to controls: 0 for no effect and ±100 for the full control effect; nearly all actives have a fitted effect of over 40% in size. The method in brief:
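Membrane-potential dye readout: red aggregate (540 ex/590 em) versus green monomer (490 ex/535 em) fluorescence after 30 min dye loading, following 5 hr compound exposure at 37C of overnight-plated HepG2 cells.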

A short description of experiment [18]: qHTS assay to identify small molecules that stimulate interleukin-8 (IL-8) secretion (AID 651758; active = well fitted activation curve with a large enough effect in the signal ratio; the % refers to the signal ratio; also: 0% is about no effect). The gist of the method:
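Secreted IL-8 measured homogeneously by TR-FRET (two labelled anti-IL-8 antibodies, 1-3 h at room temperature) after a 16 h, 37 C compound treatment of THP-1 cells at 2000 cells/well.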

A short description of experiment [19]: qHTS assay for environmental chemicals that activate the Aryl hydrocarbon Receptor (AhR) signaling pathway (AID 651777; active = well fitted curve in the direction sought with a large enough effect; an effect the other way counts as inactive or inconclusive; also: potency is read from the fitted curve at half-maximal effect; nearly all actives have a fitted effect of over 15% in size). Particulars: 1A2-DRE human hepatoma cells, luciferase, 24 h. The gist of the method: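 AhR activation is scored as a rise in luciferase from a stable DRE–CYP1A2 promoter construct in human hepatoma cells. Treatment lasts 24 hr at 37 C; detection uses One-Glo after 30 min at room temperature.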

Experiment [20] addresses Tumor necrosis factor (Homo sapiens) (UniProt P01375). Description: qHTS assay to identify small molecules that stimulate Tumor Necrosis Factor-alpha (TNF-alpha) secretion (AID 651757; active = well fitted curve in the direction sought with a large enough effect in the signal ratio; the % refers to the signal ratio; also: 0% is about no effect). The gist of the method: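 Human monocytic THP-1 cells are plated, treated with compound and held at 37 C for 17 hrs. Labeled anti-TNF-alpha antibody mixture is then added; after 3 hr at room temperature, TR-FRET signal reports secreted TNF-alpha.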

Vitamin D3 receptor (Homo sapiens), sequence (P11473 whole entry, looked up): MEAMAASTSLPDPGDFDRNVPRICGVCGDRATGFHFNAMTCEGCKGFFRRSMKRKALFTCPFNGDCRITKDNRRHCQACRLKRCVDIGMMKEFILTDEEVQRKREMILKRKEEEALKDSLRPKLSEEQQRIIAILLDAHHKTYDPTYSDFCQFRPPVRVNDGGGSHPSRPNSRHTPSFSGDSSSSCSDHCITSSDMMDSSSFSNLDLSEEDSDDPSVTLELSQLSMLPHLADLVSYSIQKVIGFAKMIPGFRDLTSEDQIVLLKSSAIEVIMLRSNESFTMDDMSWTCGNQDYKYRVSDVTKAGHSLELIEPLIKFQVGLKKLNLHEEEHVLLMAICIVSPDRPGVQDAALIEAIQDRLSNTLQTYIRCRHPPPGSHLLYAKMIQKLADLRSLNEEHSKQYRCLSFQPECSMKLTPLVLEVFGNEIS
Retinoic acid receptor RXR-alpha (Homo sapiens), sequence (P19793 whole entry, looked up): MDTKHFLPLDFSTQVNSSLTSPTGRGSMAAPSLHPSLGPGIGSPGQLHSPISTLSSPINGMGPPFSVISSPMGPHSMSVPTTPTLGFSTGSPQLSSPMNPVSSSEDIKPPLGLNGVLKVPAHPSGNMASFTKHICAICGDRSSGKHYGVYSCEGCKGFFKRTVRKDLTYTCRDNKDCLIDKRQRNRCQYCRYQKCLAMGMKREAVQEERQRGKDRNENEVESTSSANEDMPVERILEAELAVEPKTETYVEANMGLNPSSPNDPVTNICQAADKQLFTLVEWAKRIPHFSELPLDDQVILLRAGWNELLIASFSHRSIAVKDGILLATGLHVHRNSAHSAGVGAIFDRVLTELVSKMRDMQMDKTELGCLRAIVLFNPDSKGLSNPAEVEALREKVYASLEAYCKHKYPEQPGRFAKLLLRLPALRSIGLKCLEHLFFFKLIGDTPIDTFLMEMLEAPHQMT
Voltage-gated inwardly rectifying potassium channel KCNH2 (Homo sapiens), sequence (Q12809 whole entry, looked up): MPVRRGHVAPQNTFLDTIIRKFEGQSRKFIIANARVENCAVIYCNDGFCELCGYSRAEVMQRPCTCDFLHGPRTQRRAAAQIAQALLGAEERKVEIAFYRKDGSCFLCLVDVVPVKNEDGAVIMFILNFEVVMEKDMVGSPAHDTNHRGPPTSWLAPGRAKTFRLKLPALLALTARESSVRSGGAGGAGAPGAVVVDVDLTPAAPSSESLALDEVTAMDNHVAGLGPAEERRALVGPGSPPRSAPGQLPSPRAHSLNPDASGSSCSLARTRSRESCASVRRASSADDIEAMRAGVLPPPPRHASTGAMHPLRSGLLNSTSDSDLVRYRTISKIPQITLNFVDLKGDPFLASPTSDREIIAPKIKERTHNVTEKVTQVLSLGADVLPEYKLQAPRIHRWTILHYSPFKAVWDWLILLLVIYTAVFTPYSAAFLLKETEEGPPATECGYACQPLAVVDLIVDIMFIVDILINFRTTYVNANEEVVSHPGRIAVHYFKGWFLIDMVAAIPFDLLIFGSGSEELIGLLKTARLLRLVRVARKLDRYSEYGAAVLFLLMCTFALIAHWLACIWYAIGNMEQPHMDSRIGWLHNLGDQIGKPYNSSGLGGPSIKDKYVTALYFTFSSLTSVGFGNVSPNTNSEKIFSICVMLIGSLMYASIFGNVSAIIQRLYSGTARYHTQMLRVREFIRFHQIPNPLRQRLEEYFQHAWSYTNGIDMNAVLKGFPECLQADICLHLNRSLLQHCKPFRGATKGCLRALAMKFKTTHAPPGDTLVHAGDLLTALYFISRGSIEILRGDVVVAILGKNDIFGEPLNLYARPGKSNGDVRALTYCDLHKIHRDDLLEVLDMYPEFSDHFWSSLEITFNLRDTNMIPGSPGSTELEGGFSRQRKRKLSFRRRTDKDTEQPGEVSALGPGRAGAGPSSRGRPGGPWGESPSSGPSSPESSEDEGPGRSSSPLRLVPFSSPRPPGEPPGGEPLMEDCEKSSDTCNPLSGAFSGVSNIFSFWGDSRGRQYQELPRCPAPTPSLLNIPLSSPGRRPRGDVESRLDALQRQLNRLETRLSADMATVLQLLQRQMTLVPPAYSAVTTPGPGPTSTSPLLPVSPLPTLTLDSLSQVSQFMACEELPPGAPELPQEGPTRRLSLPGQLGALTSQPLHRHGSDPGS
Tumor necrosis factor (Homo sapiens), sequence (P01375 whole entry, looked up): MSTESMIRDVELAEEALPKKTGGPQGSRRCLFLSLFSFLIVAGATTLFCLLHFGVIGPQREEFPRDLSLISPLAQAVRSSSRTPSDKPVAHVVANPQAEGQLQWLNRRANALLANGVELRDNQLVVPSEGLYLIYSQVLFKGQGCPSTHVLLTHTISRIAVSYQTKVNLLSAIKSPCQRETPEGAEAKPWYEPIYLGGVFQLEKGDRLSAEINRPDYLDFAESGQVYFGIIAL

For the compound `CCc1cccc2c3c([nH]c12)[C@@](CC)(CC(=O)O)OCC3`, the result in experiment [1], in experiment [2], in experiment [3] and in [4] was inactive.
Consider `COc1ccc(CCC(=O)c2c(O)cc(O[C@@H]3O[C@H](CO)[C@@H](O)[C@H](O)[C@H]3O[C@@H]3O[C@@H](C)[C@H](O)[C@@H](O)[C@H]3O)cc2O)cc1O`, for which the outcome in experiment [5], in experiment [7], in experiment [8], in [12], in [13] and in experiment [16] was inactive. Also, the result in experiment [17] and in experiment [18] was inactive. Besides, the max response was 1.28% in [6], -15.7% in [9] and 10.3% (inactive) in experiment [10]. Moreover, the activity change % (negative = inhibition) in [11] was -11.4% (inactive). The activation in experiment [14] is -3.41% (inactive); in experiment [15], -2.14% (inactive).
As for `CCC(=O)OCC(=O)[C@@]1(OC(=O)CC)[C@@H](C)C[C@H]2[C@@H]3CCC4=CC(=O)C=C[C@]4(C)[C@@]3(F)[C@@H](O)C[C@@]21C`, the result in experiment [1] was inactive.
Turning to `CCOC(=O)C(CCc1ccccc1)NC(C)C(=O)N1Cc2ccccc2CC1C(=O)O` (configuration not stated), the compound was classed as inactive in experiment [1], in experiment [2], in [3] and in experiment [4].
On to `O=C(/C=C/C=C/c1ccc2c(c1)OCO2)N1CCCCC1`, for which the outcome in experiment [5], in [8] and in experiment [13] was inactive. For the same compound, in experiment [11], the activity change % (negative = inhibition) was -4.09% (inactive). Moreover, the figures for the activation in experiment [14] and in experiment [15] were -2.18% (inactive) and -1.08% (inactive), respectively. Further, the Potency in [19] was 14.1 µM (active).
For the compound `C=C1C[C@]23C[C@@]1(O)CC[C@H]2[C@@]12C=C[C@H](O)[C@@](C)(C(=O)O1)[C@H]2[C@@H]3C(=O)O`, the call in experiment [5], in experiment [7], in [8], in experiment [12], in [13] and in [16] was inactive. Also, the call in [17] and in experiment [20] was inactive. For the same compound, the max response in [6] is -10.6%; in experiment [9], 4.31%; in [10] it was 6.93% (inactive). Further, in [11], the activity change % (negative = inhibition) was 23.9% (inactive).

These data come from PubChem BioAssay (NCATS).
